Bioassay records from PubChem.
This is a sample that favours compounds with a hit; in the whole collection about 1.8% have one here.
GCN5L2 inh – GCN5L2 (KAT2A) acetyltransferase inhibition; Q92830; GCN5L2 HAT assay, ThioGlo1 CoA-SH fluorescence; Potency, µM (doses to about 58.9 µM), usual class: inhibitors; 390,000 compounds, 0.21% hits; AID 504327
Target sequence (Q92830 whole entry, looked up): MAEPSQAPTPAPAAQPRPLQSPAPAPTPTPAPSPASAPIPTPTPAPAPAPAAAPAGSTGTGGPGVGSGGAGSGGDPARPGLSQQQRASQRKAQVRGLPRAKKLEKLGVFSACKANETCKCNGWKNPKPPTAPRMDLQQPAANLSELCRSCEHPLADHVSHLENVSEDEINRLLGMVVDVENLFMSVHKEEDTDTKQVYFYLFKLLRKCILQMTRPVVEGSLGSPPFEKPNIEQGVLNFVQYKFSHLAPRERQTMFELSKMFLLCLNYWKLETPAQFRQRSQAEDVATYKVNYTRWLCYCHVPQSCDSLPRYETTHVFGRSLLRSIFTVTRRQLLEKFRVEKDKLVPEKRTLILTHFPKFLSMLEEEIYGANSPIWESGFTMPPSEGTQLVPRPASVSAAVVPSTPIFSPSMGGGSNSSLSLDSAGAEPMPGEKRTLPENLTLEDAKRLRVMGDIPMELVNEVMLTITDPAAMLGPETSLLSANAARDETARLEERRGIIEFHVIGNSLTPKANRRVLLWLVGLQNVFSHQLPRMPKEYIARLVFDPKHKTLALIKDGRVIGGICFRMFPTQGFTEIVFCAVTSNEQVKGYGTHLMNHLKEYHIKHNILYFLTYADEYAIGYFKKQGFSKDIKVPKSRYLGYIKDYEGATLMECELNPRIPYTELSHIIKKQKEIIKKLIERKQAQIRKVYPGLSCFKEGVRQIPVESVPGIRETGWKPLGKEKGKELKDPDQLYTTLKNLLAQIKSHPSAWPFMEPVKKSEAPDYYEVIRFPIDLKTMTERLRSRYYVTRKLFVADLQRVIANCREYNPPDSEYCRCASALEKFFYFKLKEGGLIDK
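Preincubate 20nM GCN5L2 with compound 15 min, RT → add 50uM ThioGlo1 + 75uM H3(1-25) + 70uM acetyl-CoA → read fluorescence 0 and 20 min. Primary qHTS; fluorescent artifacts likely.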
rTrxR1 inhibitor – rat TrxR1 inhibition | O89049 | recombinant rTrxR1, NADPH fluorescence consumption, selenite substrate | Potency, µM (doses to about 114 µM), most hits filed as inhibitors | 390,000 compounds, 1% hits; note: nearly all actives have a fitted effect of over 65% in size
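Rat TrxR1 (90 nM in the dispensed reagent) was pre-reduced with 400 uM NADPH for 5 min at room temperature, then incubated with compound for 15 min. After 400 uM selenite was added, NADPH fluorescence (Ex 340/Em 450 nm) was followed for 8 min.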
TrxR1 substrate – substrates of rat thioredoxin reductase 1 | Potency, µM (series often up to 114 µM) | AID 588456 | purified TrxR1 substrate turnover, NADPH consumption readout | O89049 | 390,000 compounds, 0.01% hits; note: nearly all actives have a fitted effect of over 50% in size
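Rat TrxR1, dispensed at 90 nM, was prereduced with 400 uM NADPH (final) for 5 min at ~22 deg C, then incubated with compound 15 min before 400 uM selenite. A first-read NADPH fluorescence drop versus no-compound background flagged substrates.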
VDR inhibitor – vitamin D3 receptor (human) inhibition; 400,000 compounds, 0.93% hits; VDR-SRC2-3 peptide fluorescence polarization, 2 h; Potency, µM, most hits filed as inhibitors; P11473
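After 23 nl compound addition and a short centrifugation, plates sat for 2 hours at ambient temperature; polarization of fluorescence then indicated loss of VDR binding to peptide SRC2-3.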
Large screens that a line does not name were inactive; ! = not confirmed by another sample. Calls come from the whole dose curve; as a rule, active = well fitted curve in the direction sought with a large enough effect; inconclusive = small, poorly fitted or top-dose-only effect, or another doubt; inactive = no such curve, though single readings can be large; an effect the other way counts as inactive or inconclusive.

O=C1NC(=S)SC1=Cc1ccc(F)cc1	none (no result: GCN5L2 inh)
N#C/C(=C/c1ccc(N2CCCCC2)o1)c1cccc(F)c1	rTrxR1 inhibitor 7.1µM, VDR inhibitor 40µM
N#CC1=C(S)N(c2ccccc2)C(c2ccc(-c3cccc(Cl)c3)o2)NC1=O (configuration not stated)	rTrxR1 inhibitor 40µM, VDR inhibitor inconclusive
CN(C)C(=O)c1ccc(-c2nccc(NCc3cccs3)n2)cc1	GCN5L2 inh inconclusive, VDR inhibitor 44.7µM (no result: rTrxR1 inhibitor, TrxR1 substrate)
COc1ccc(S(=O)(=O)NC2CC(C)(C)NC(C)(C)C2)cc1	none
COc1cc2nc(N3CCCN(C)CC3)nc(NC3CCNCC3)c2cc1OC	none (no result: GCN5L2 inh, VDR inhibitor)
CCN(CC)S(=O)(=O)c1ccc(NC(=O)CSc2nnc3c(n2)[nH]c2ccccc23)cc1	none (no result: GCN5L2 inh)
CCCCNc1ccc(/C=C2\C=Cc3ccccc32)cc1	none (no result: GCN5L2 inh, VDR inhibitor)
Cc1cc(C)c(NS(=O)(=O)c2ccc(-c3cnc(C4CC4)o3)cc2)c(C)c1	none
O=[N+]([O-])c1ccc(C=C2c3ccccc3-c3ccccc32)cc1	none (no result: GCN5L2 inh, VDR inhibitor)
CCOC(=O)c1sc(NC(=O)C2c3ccccc3Oc3ccccc32)c(C#N)c1C	VDR inhibitor 79µM
Cc1ccc(OCC(=O)N/N=C/C=C/c2ccco2)cc1C	rTrxR1 inhibitor 40µM
Nc1ccc(N2CCCCC2)c2nonc12	rTrxR1 inhibitor inconclusive, TrxR1 substrate 50µM, VDR inhibitor 20µM
Cc1cccc(-c2nc(SCC(=O)Nc3ccc4c(c3)OCO4)c(-c3ccccc3)[nH]2)c1	none
COC(=O)c1ccc2c(c1)sc(=NC(=O)CCS(=O)(=O)c1ccccc1)n2C	none
Cc1c(NS(=O)(=O)c2ccccc2)cc(Cl)c(O)c1C	rTrxR1 inhibitor 25µM
Cc1ccc([N+](=O)[O-])cc1N=C1C(=O)Nc2ccccc21	VDR inhibitor 25.1µM
COC(=O)Cc1c(C)c2cc3c(c(C)c2oc1=O)OCN(CCc1ccc(F)cc1)C3	GCN5L2 inh 28µM
CC(/C=N/NC(=O)Cc1cccn1C)=C\c1ccccc1	rTrxR1 inhibitor 50µM
COC(=O)CCNC(=O)N1CCN(c2nnc(C)c3c(C)n(-c4ccc(Cl)cc4)nc23)CC1	none
Cc1ccc(C(=O)NCc2ccco2)cc1Br	rTrxR1 inhibitor 17.8µM
COc1ccc(/C=C2\N=C(C)OC2=O)cc1OC(C)=O	rTrxR1 inhibitor 45µM, VDR inhibitor 50µM
CCOC(=O)/C=C1\CC(C(=O)OCC)Oc2c(OC)cccc21 (configuration not stated)	rTrxR1 inhibitor 28µM!, VDR inhibitor 79µM
Cc1cc(N)ccc1-n1c(C)ccc1C	rTrxR1 inhibitor inconclusive, VDR inhibitor inconclusive
CCCC(=O)N(C)c1ccc(/C=C2\C=Cc3ccccc32)cc1	rTrxR1 inhibitor 20µM (no result: GCN5L2 inh, VDR inhibitor)
CCCCC(=O)Nc1sc(C(=O)N(CC)CC)c(C)c1C(=O)OC	GCN5L2 inh inconclusive, VDR inhibitor 22µM
C=CC(C1=CC(=O)C=CC1=O)c1ccccc1 (configuration not stated)	VDR inhibitor 35µM (no result: rTrxR1 inhibitor, TrxR1 substrate)
Cc1nc2c3cc(F)ccc3n(Cc3ccccc3F)c2s1	VDR inhibitor 50µM
N#C/C(=C/c1ccc(N2CCCCCC2)o1)c1ccc(Cl)cc1	rTrxR1 inhibitor 8.9µM, VDR inhibitor 22µM
Cc1ccc(N2C(=O)[C@@H]3C(c4cccnc4)=NO[C@@H]3C2=O)cc1	rTrxR1 inhibitor 45µM
CC1(C)CC(NS(=O)(=O)c2ccc(Cl)cc2)CC(C)(C)N1	VDR inhibitor 89µM
COc1ccc(NC2=C(Cl)C(=O)N(c3ccccc3)C2=O)c(OC)c1	rTrxR1 inhibitor 13µM
CC(C)(C)C(=O)Cn1c(=O)n(-c2ccc(Cl)c(Cl)c2)c(=O)c2c3c(sc21)CCCC3	none
CC(=O)c1ccc(OCC(C)C)c(CC(C(N)=O)C(N)=O)c1	none
CC(=O)N(C)c1ccc(/C=C2\C=Cc3ccccc32)cc1	rTrxR1 inhibitor inconclusive (no result: GCN5L2 inh, VDR inhibitor)
CN(C)c1ccc2cc(S(=O)(=O)O)cc(O)c2c1	VDR inhibitor 50µM (no result: GCN5L2 inh)
Cc1cccc(-c2nc(CS(=O)CC(=O)NCCc3ccccc3)c(C)o2)c1 (configuration not stated)	none
O=C(O)C(S)C(S)C(=O)O (configuration not stated)	rTrxR1 inhibitor inconclusive, VDR inhibitor inconclusive (no result: GCN5L2 inh)
COc1ccc(-c2nc3ccc(NC(C)=O)cc3c(=O)n2Cc2cccc(Cl)c2)cc1COc1ccc(NC(C)=O)cc1	rTrxR1 inhibitor 14µM (no result: GCN5L2 inh)
CC(=O)Nc1ccc(/C=C/c2ccnc3ccccc23)cc1	none (no result: GCN5L2 inh, VDR inhibitor)
CN(C)S(=O)(=O)c1cccc(NC(=O)c2cncc(Br)c2)c1	none
COc1ccccc1CNC(=O)c1cc2sccc2n1Cc1ccc(F)cc1	VDR inhibitor 89µM
COc1ccc(CN2CCc3c(c(=O)n4ncc(C(=O)N5CCN(c6ccccc6OC)CC5)c4n3C)C2)cc1	none
[O-][N+]12CCCc3cccc(c31)CCC2	none (no result: GCN5L2 inh, VDR inhibitor)
CC1(COc2ccc(CC3SC(=O)NC3=O)cc2)CCCCC1 (configuration not stated)	GCN5L2 inh 25µM! (no result: rTrxR1 inhibitor, TrxR1 substrate)
CCC(C)NC(=O)c1sc2ncccc2c1-n1c(C)ccc1C (configuration not stated)	none
COc1ccc(N2C(=O)C3CC(C)=C(C)CC3C2=O)c(OC)c1 (configuration not stated)	none
Cc1nn(-c2ccccn2)c2c1C(c1ccccc1Cl)C1=C(N2)c2ccccc2C1=O (configuration not stated)	none
Cc1cc(O)c2ccccc2c1O	VDR inhibitor 35µM (no result: rTrxR1 inhibitor, TrxR1 substrate)
CC(C)CCOc1ccc(N)cc1	none (no result: rTrxR1 inhibitor, TrxR1 substrate)
CC1=C(C)/C(=N/OC(=O)c2cccc([N+](=O)[O-])c2)C=CC1=O	rTrxR1 inhibitor 8.91µM
O=C(Nc1ccc2nc(-c3ccco3)c(-c3ccco3)nc2c1)N1CCCCCC1	GCN5L2 inh 14µM, rTrxR1 inhibitor 1.8µM, VDR inhibitor inconclusive
NC[C@@H]1O[C@H](OC2[C@@H](CO)O[C@@H](OC3[C@H](O)[C@H](N)C[C@H](N)[C@H]3OC3O[C@H](CO)[C@@H](O)[C@H](O)[C@@H]3N)[C@H]2O)C(N)[C@H](O)[C@@H]1O (some centres not stated)	none (no result: rTrxR1 inhibitor, TrxR1 substrate)
Cc1cccn2c(=O)c(/C=C(\C#N)C(=O)NC3CCS(=O)(=O)C3)c(Oc3ccc(F)cc3)nc12 (configuration not stated)	VDR inhibitor 20µM
CCN(CC)c1ccc(C2Nc3cccc4cccc(c34)N2)cc1	none
COc1ccc(C2(C(=O)c3ccccc3)C(=O)c3ccccc3C2=O)cc1	rTrxR1 inhibitor 2.2µM, VDR inhibitor inconclusive
C=CC[n+]1cccc2cccc(O)c21	none (no result: GCN5L2 inh, VDR inhibitor)
N#CC(C#N)=C1c2cc(S(N)(=O)=O)ccc2-c2ccc(S(N)(=O)=O)cc21	rTrxR1 inhibitor 10µM, VDR inhibitor inconclusive
Cc1cc(N)ccc1N1CCCC1	GCN5L2 inh inconclusive, rTrxR1 inhibitor 13µM, VDR inhibitor 71µM
COCCNc1nc(-c2c(C)noc2C)nc2ccccc12	none (no result: rTrxR1 inhibitor, TrxR1 substrate)
O=C(Nc1cccc2cccnc12)OC(Cl)(Cl)Cl	none (no result: GCN5L2 inh)
CC(C)CNc1ncnc2nc[nH]c12	none (no result: GCN5L2 inh, VDR inhibitor)
